# Measured values reported in the supplement of paper PMC8728848.
# About 410 targets per protein were measured; listed, in parts, are those with the strongest signals and a random draw of the rest.
# B1: B1567 (Bifidobacterium sp) (protein)
# chain: MKFTTAKKAVALTGAVAMLVSVAACGSDSGKSSQPAQDSDVKEITVWAWEPSLTQVAKDFEKETGIKVDLKNVGTNTKEYTQLDNAIEAGSGAPDVAQVEYYAVPQYAIKGNLLDITDKTSGYKDFYTPGPWASVQFAGKVYGLPMDSGPMAFFYNKEVFDKAGVDAEQIKTWDQYYDAAKKIHALGDNYYITSDTGDAGFFDSMTWLAGAKPFQTSSDGSEVTVNLTEDKGVKTFTDFWQKLLDEGLLDTKTAGWSEDWFKGMVDGTIASLFTGAWMPANLANSAADGAGKWRVTQMPTADGSTTNSENGGSSLAVLASTKKADAAYQFIEYANHGAGVATRVAGGAFPADKASLEKDSFKNATTVKNADGQDVDYFGGQKYNEVLAQAAENVSSGYQFLPFEVKARTIFGDYFGKSYTGDQKLSDGVAAWQKALQDYGKDQGFTVK
# Columns and labels:
# Assay in all cases: glycan array binding signal (z-score within array); higher = stronger binding
# Details in all cases: glycan notation: IUPAC condensed, linker removed
# GalNAc(b1-3)Gal = biological target: GalNAc(b1-3)Gal
# Outline: (§1)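 Columns mapping to the same glycan were averaged after glycan names were converted to IUPAC-condensed notation. The data come from 3228 arrays in the Consortium for Functional Glycomics database, limited to those with an available protein sequence. Binding is reported as a within-array Z-score averaged across arrays of one protein sequence and across linkers.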
# [1] = biological target: GalNAc(b1-3)Gal(a1-4)Gal(b1-4)GlcNAc(b1-3)Gal(b1-4)Glc
# Outline: as §1
# [2] = biological target: GalNAc(b1-4)GlcNAc(b1-2)Man(a1-3)[GalNAc(b1-4)GlcNAc(b1-2)Man(a1-6)]Man(b1-4)GlcNAc(b1-4)GlcNAc
# Outline: as §1
# GalNAc(b1-6)GalNAc = biological target: GalNAc(b1-6)GalNAc
# Outline: as §1
# GalNAc3S(b1-4)GlcNAc3S = biological target: GalNAc3S(b1-4)GlcNAc3S
# Outline: as §1
# [3] = biological target: GlcNAc(a1-4)Gal(b1-4)GlcNAc(b1-3)Gal(b1-4)[Fuc(a1-3)]GlcNAc(b1-3)Gal(b1-4)[Fuc(a1-3)]GlcNAc
# Outline: as §1
# [4] = biological target: GlcNAc(b1-2)[GlcNAc(b1-4)]Man(a1-3)[GlcNAc(b1-4)][GlcNAc(b1-2)[GlcNAc(b1-6)]Man(a1-6)]Man(b1-4)GlcNAc(b1-4)[Fuc(a1-6)]GlcNAc
# Outline: as §1
# [5] = biological target: GlcNAc(b1-3)Gal(b1-4)GlcNAc(b1-3)Gal(b1-4)GlcNAc(b1-2)Man(a1-3)[GlcNAc(b1-3)Gal(b1-4)GlcNAc(b1-3)Gal(b1-4)GlcNAc(b1-2)Man(a1-6)]Man(b1-4)GlcNAc(b1-4)GlcNAc
# Outline: as §1
# [6] = biological target: GlcNAc(b1-3)Gal(b1-4)GlcNAc(b1-3)[GlcNAc(b1-3)Gal(b1-4)GlcNAc(b1-3)]GalNAc
# Outline: as §1
# [7] = biological target: Man(a1-2)Man(a1-3)[Man(a1-6)]Man(a1-6)[Man(a1-2)Man(a1-3)]Man(b1-4)GlcNAc(b1-4)GlcNAc
# Outline: as §1
# Man(b1-4)GlcNAc = biological target: Man(b1-4)GlcNAc
# Outline: as §1
# Neu5Ac(a2-3)Gal = biological target: Neu5Ac(a2-3)Gal
# Outline: as §1
# [8] = biological target: Neu5Ac(a2-3)Gal(b1-3)GalNAc(b1-4)Gal(b1-4)Glc
# Outline: as §1
# [9] = biological target: Neu5Ac(a2-3)Gal(b1-4)GlcNAc(b1-2)Man(a1-3)[Neu5Ac(a2-3)Gal(b1-4)GlcNAc(b1-2)Man(a1-6)]Man(b1-4)GlcNAc(b1-4)[Fuc(a1-6)]GlcNAc
# Outline: as §1
# [10] = biological target: Neu5Ac(a2-6)Gal(b1-3)GlcNAc(b1-3)[Gal(b1-4)GlcNAc(b1-6)]Gal(b1-4)Glc
# Outline: as §1
# [11] = biological target: Neu5Ac(a2-6)Gal(b1-4)GlcNAc(b1-2)Man(a1-3)[Gal(b1-4)GlcNAc(b1-2)Man(a1-6)]Man(b1-4)GlcNAc(b1-4)GlcNAc
# Outline: as §1
# [12] = biological target: Neu5Ac(a2-6)Gal(b1-4)GlcNAc6S
# Outline: as §1
# [13] = biological target: Neu5Gc(a2-3)Gal(b1-4)[Fuc(a1-3)]GlcNAc
# Outline: as §1
binder,measurement,setting,value
B1,glycan array binding signal (z-score),GalNAc(b1-3)Gal,-0.116
same,glycan array binding signal (z-score),[1],-0.139
same,glycan array binding signal (z-score),[2],0.398
same,glycan array binding signal (z-score),GalNAc(b1-6)GalNAc,-0.095
same,glycan array binding signal (z-score),GalNAc3S(b1-4)GlcNAc3S,-0.058
same,glycan array binding signal (z-score),[3],0.042
same,glycan array binding signal (z-score),[4],-0.12
same,glycan array binding signal (z-score),[5],0.008
same,glycan array binding signal (z-score),[6],-0.052
same,glycan array binding signal (z-score),[7],0.007
same,glycan array binding signal (z-score),Man(b1-4)GlcNAc,-0.154
same,glycan array binding signal (z-score),Neu5Ac(a2-3)Gal,-0.108
same,glycan array binding signal (z-score),[8],-0.112
same,glycan array binding signal (z-score),[9],-0.063
same,glycan array binding signal (z-score),[10],-0.118
same,glycan array binding signal (z-score),[11],-0.128
same,glycan array binding signal (z-score),[12],-0.094
same,glycan array binding signal (z-score),[13],-0.036
